# In the library only some 3.5% were active in any assay of this set; here they are far more common.
# MITF inh – inhibitors of human MITF. AlphaScreen MITF homodimerization, bead proximity signal. inhibition, % at 2.6 µM. O75030. hit rate 0.91% among 650,000; in the data active = inhibition above about 50%
# TEAD-YAP inh – TEAD-YAP interaction inhibition; HEK-TIYL cells, TEAD-Gal4/YAP UAS-luciferase luminescence; inhibition, % at 9.12 µM; hit rate 1.4% among 640,000; in the data active = inhibition above about 32%
# FBW7 act – activators of human E3 ligase FBW7; normalized activity (activation), % at 26.1 µM; hit rate 0.13% among 650,000; AlphaScreen FBW7–phospho-cyclin E peptide binding, activator screen; AID 1259310; Q969H0; in the data active = normalized activity above about 1.9%;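 note: purified mutant Fbw7 with reduced substrate affinity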
# Target sequence (Q969H0 whole entry, looked up): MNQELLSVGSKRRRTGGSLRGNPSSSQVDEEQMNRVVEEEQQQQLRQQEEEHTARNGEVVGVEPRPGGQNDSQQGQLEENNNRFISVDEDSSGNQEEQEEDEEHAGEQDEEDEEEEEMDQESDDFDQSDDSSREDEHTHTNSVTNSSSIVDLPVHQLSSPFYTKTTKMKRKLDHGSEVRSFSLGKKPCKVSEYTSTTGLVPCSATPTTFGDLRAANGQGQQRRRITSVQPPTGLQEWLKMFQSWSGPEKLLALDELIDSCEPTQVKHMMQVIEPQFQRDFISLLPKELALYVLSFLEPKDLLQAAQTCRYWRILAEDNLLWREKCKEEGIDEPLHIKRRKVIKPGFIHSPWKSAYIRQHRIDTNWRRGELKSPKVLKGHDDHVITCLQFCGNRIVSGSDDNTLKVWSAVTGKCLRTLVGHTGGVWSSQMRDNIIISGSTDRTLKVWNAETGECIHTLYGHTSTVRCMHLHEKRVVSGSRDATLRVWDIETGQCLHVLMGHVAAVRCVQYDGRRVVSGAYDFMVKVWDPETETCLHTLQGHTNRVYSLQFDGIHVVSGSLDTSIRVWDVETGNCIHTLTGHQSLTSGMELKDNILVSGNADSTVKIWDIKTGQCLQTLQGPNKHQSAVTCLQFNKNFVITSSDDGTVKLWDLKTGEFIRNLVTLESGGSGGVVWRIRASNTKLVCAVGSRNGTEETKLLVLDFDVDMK
# GPR151 ag – activates the human receptor GPR151; hit rate 1% among 650,000; activation, % at 11.2 µM; Q8TDV0; PathHunter beta-arrestin GPR151 cells, luminescence; in the data active = activation above about 4.9%
# GPR151 confirm – confirmation of human GPR151 activators. shares compounds with GPR151 ag. GPR151 PathHunter beta-arrestin cells, luminescence, 90 min; % of EA-reagent control over plate median. activation, % at 11.2 µM. 6,700 tested, under 10 active;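 active = mean percent activation across replicates above the confirmation screen cutoff of 4.91%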
# GPR119 counter – counter-screen for GPR151 activators: effect on human GPR119. GPR119 PathHunter beta-arrestin cells, luminescence, 90 min; 0 = compound-well median, 100 = enzyme-acceptor control. shares compounds with GPR151 ag. AID 1508611. activation, % at 11.2 µM. hit rate 0.3% among 6,700;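 active = mean percent activation in the counterscreen above 29.09%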;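 note: counterscreen on off-target GPR119 to flag nonselective hits from the GPR151 activator screen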
# A number is an active result; . = inactive; / = no result given; ! = not active in a repeat.
SMILES,MITF inh,TEAD-YAP inh,FBW7 act,GPR151 ag,GPR151 confirm,GPR119 counter
Cc1ccc(S(=O)(=O)N2CC(O)CC2C(=O)O)cc1C (configuration not stated),.,.,.,.,/,/
CCN(CC)S(=O)(=O)c1cc(C(=O)Nc2ccc(C)c(F)c2)ccc1F,.,.,.,.,/,/
COc1ccc(C2Oc3c(OC)cccc3C3CC(c4ccc(C)o4)=NN32)cc1OC (configuration not stated),.,.,.,.,/,/
O=C(CN1CCC(O)CC1)N1c2ccccc2Sc2ccc(C(F)(F)F)cc21,.,.,.,8.4,.,.
CC(C)OCCCNC(=O)CC1C(=O)NCCN1C (configuration not stated),.,.,.,5.8,.,.
O=C(O)COc1ccccc1/C=N/Nc1nc2ccccc2s1,.,.,.,.,/,/
COC(=O)c1ccccc1NC(=O)CSc1nnc(-c2ccco2)o1,.,.,.,8.3,.,.
CCCc1ccc(OCCCC(=O)Nc2nnc(COC)s2)cc1,.,.,.,6.9,.,.
c1ccc(Cc2nnc3n2CCN(Cc2ccco2)CC3)cc1,.,.,.,.,/,/
COc1ccc(C2CC(c3cccs3)=NN2C(=O)CSc2nnc(CNC(=O)c3cccc(OC)c3)n2-c2ccccc2)cc1 (configuration not stated),.,.,.,5.8,.,.
O=S(=O)(NCc1ccncc1)c1ccc(I)cc1,.,40,.,9.7,.,.
O=C(Nc1cccc2cccnc12)c1ccccc1S(=O)(=O)c1ccc([N+](=O)[O-])cc1,.,.,.,.,/,/
COc1ccc(NC(=O)CSc2nc3ccccc3o2)cc1,.,.,.,.,/,/
C=CCc1cc2c(C)cc(=O)oc2c(I)c1O,.,.,.,7.1,.,.
CCOC(=O)C1=C(C)N=c2s/c(=C\c3ccc(OC)cc3)c(=O)n2C1c1ccccc1OC (configuration not stated),.,.,.,.,/,/
COc1ccc(O)c(/C=N/NC(=O)c2cc([N+](=O)[O-])cc([N+](=O)[O-])c2)c1,.,.,.,7.0,.,.
CC(C)(C)c1ccc(C(=O)N2CCN(c3ccc([N+](=O)[O-])c(N4CCOCC4)c3)CC2)cc1,.,.,.,.,/,/
N#C/C(=C/c1ccc(F)cc1)c1ccc(C#N)cc1,.,.,.,8.3,.,.
O=[N+]([O-])c1ccc(OCCCNCc2ccco2)cc1,.,.,.,.,/,/
S=C(NCCc1ccccc1)N1CCN(c2ncccn2)CC1,.,.,.,.,/,/
COC(=O)c1ccccc1S(=O)(=O)Nc1cccc(OC)c1,.,.,.,.,/,/
CN(C)C=Nc1ncc2c3ccccc3n(CCN(C)C)c2c1C#N,.,.,.,.,/,/
O=C(c1ccc2ccccc2c1)C1CCCN(C(=O)CCc2ccncc2)C1 (configuration not stated),.,.,.,.,/,/
Cc1cc(C(F)(F)F)nc(SCc2ccc(C(=O)O)o2)n1,.,.,.,.,/,/
O=C(c1ccc(Br)c(S(=O)(=O)N2CCCCC2)c1)N1CCCCC1,.,.,.,11,.,.
SMILES,MITF inh,TEAD-YAP inh,FBW7 act,GPR151 ag,GPR151 confirm,GPR119 counter
C/C(=N\Nc1nnc2c(n1)[nH]c1ccccc12)c1ccc([N+](=O)[O-])cc1,.,.,.,5.9,.,.
COC(=O)c1cnn(C(=O)c2ccc(OC)cc2)c1N,.,.,.,6.2,.,.
CN1CCN(c2cc(-c3cn[nH]c3)ccc2NC(=O)Cc2cccc(Cl)c2)CC1,.,.,.,5.2,6.6,54
NC(=O)c1c(NC(=O)C2CC2c2ccccc2)sc2c1CCCC2 (configuration not stated),.,.,.,.,/,/
O=C(CSc1nnc2c(n1)[nH]c1ccccc12)Nc1ccccc1F,.,.,.,.,/,/
COc1ccc(C2C(C#N)=C(N)Oc3cc(N)ccc32)cc1Br (configuration not stated),.,.,.,7.6,.,.
CC(=O)Nc1cc(-c2ccccc2)nn1Cc1ccc(Cl)cc1,.,.,.,.,/,/
CC(C)NCC(O)COc1cccc2ccccc12 (configuration not stated),.,.,.,5.5!,.,.
NC(=O)c1ccccc1NC(=O)CSc1nc2ccccc2c(=O)[nH]1,.,.,.,5.3,.,.
CC(C)C[C@H]1C(=O)N2CCN(C(=O)c3cccc(F)c3F)C[C@@H]2C(=O)N1C,.,.,.,6.6,.,.
Cn1c(=O)n(C)c2cc(S(=O)(=O)Nc3cccc(C(F)(F)F)c3)ccc21,.,.,.,5.1,.,.
COc1ccc(-c2nc(NC3CCN(Cc4ccccc4)CC3)c3ncn(C4CCCCC4)c3n2)cc1,.,.,.,5.8,.,.
Oc1ccc(CN2CCN(c3ccccc3)CC2)c2cccnc12,.,.,.,.,/,/
CCN(CC)C(=O)C1CCCN(c2nc(NCc3cccnc3)c3ncn(-c4ccsc4)c3n2)C1 (configuration not stated),.,37,.,6.6,.,.
CN(C)c1cccc2c(S(=O)(=O)Nc3nccnc3-c3ccc(C=O)cc3)cccc12,.,.,.,5.9,.,.
Cc1cccc(N2CCN(C(=O)c3cccnc3SCc3ccccc3Cl)CC2C)c1 (configuration not stated),.,.,.,6.8,.,.
CCN1CCN(C2=NS(=O)(=O)C(c3ccc(C)cc3)=C2C)CC1,.,.,.,12,.,.
O=S(=O)(c1ccc(F)c(Cl)c1)N1CCCC(N2CCOCC2)C1 (configuration not stated),.,.,.,12,.,.
CC1Sc2cc(S(=O)(=O)CCC(=O)NC3CCCC(C)C3C)ccc2NC1=O (configuration not stated),.,.,.,5.1,.,.
Cc1c(Cl)cccc1NC(=O)CSc1ncnc2c1sc1ccccc12,.,.,.,12,.,.
Cc1cc2nc(C3CCCN3C(=O)CC3(C)C(=O)N=C4C=CC=CN43)[nH]c2cc1C (configuration not stated),.,.,.,8.0,.,.
O=C(Nc1ccc(O)c(C(=O)O)c1)c1ccc(Br)cc1,.,.,.,.,/,/
O=C(Nc1ccc2c(c1)CN(C1CCSCC1)CC2)C1(c2ccccc2)CC1,.,.,.,.,/,/
COC(=O)c1ccc(NC(=O)c2nccnc2CO)cc1,.,.,.,.,/,/
O=C(N/N=C/c1ccc(F)cc1)c1ccccc1[N+](=O)[O-],.,.,.,7.0,.,.
SMILES,MITF inh,TEAD-YAP inh,FBW7 act,GPR151 ag,GPR151 confirm,GPR119 counter
CC(=O)c1ccc(OC(C)C)c(CSC(=N)N)c1,.,.,.,6.5,.,.
COc1ccc(-c2nnc(NC(=O)Nc3ccc(Cl)cc3)s2)cc1,.,.,.,.,/,/
CC(C)CNC(=O)C1=CC(c2ccc(F)cc2)=NS(=O)(=O)N1C,.,.,.,7.5,.,.
CC(C)(C)c1ccc(C(=O)On2c(-c3ccccc3F)nc3ccccc3c2=O)cc1,.,.,.,5.9,.,.
CC(C)C(=O)N(Cc1ccccn1)c1nc2ccccc2s1,.,.,.,.,/,/
CCOc1cc(CC(=O)N[C@@H](CC(C)C)c2ccccc2N2CCCCC2)ccc1C(=O)O,.,.,.,7.1!,.,.
CCOc1ccccc1NS(=O)(=O)c1ccc(OC)c(C)c1,.,.,.,.,/,/
